Dicer inh = human Dicer pre-microRNA cleavage inhibition. Q9UPY3. cat-ELCCA pre-miR-21 Dicer processing, chemiluminescence; active compounds read high. z-score at 25 µM. hit rate 6% among 47,000; in the data active = z-score above about 3, passing the limit was not always enough;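 also: plate controls were vehicle for no effect and no enzyme for full effect; higher signal means more uncleaved substrate so more Dicer inhibition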
Numbers without * were called inactive. The full list was thinned out, with hits kept by preference.

SMILES	Dicer inh
COc1ccc(OC)c(C2SCCN2S(=O)(=O)c2ccc3ccccc3c2)c1 (stereo unspecified)	5.47
Fc1ccc(-c2cn3cc(Cc4ccccc4Cl)sc3n2)cc1	0.06
O=C1Nc2ccccc2/C1=C/c1ccc2nsnc2c1	-0.73
COC(=O)c1sccc1N/C=C(\C#N)S(=O)(=O)c1cccs1	18.8*
CCN(CC)C(=S)Nc1cccc(SC)c1	2
CCOCCOC(=O)C1=C(C)NC2=C(C(=O)CC(c3cccs3)C2)C1c1ccc(OC)c(O)c1 (stereo unspecified)	-0.96
O=C(Nc1nnc(CCS(=O)(=O)c2ccc(Br)cc2)s1)c1ccc(Cl)cc1	14.5
COCCOC(=O)c1c(C)oc2ccc(NS(=O)(=O)c3cccc4cccnc34)cc12	-2.37
CCCCc1sc(-c2c(C#N)c(N)nc3c2CCCC3)cc1[N+](=O)[O-]	0.94
COC(=O)c1ccc2cc(C(=O)O)ccc2c1	5.36*
O=C1CC2(CCCC2)C(=O)N1C1CCN(c2nccc(C(F)(F)F)n2)CC1	-0.42
Nc1nc(/C=C/c2ccccc2O)nc(-c2ccccc2O)n1	8.02
S=C(Nc1ccc(C2CCCCC2)cc1)N1CCSCC1	-2.2
c1ccc2[nH]c(CN3CCN(c4ncnc5sc6c(c45)CCCC6)CC3)nc2c1	-0.71
CCCN1C(=O)C2(/C(=C(/O)c3ccc4c(c3)CC(C)O4)C(=O)C(=O)N2CCOC)c2ccccc21 (stereo unspecified)	1.36
S=C(Nc1ccccc1Cl)N1CCc2ccccc2C1	-0.33
CC1CN(CN2C(=O)c3ccccc3C2=O)CC(C)O1 (stereo unspecified)	3.39*
COc1ccc(N2CCCCC2)c([N+](=O)[O-])c1	-1.22
Cc1nnc(SCC(=O)Nc2ccccc2Cl)n1-c1ccc2c(c1)OCCO2	-0.83
Cc1onc(-c2c(Cl)cccc2Cl)c1C(=O)NNC(=O)Sc1ccccc1[N+](=O)[O-]	-0.64
O=C1CC(c2cccs2)CC2=C1C1c3ccccc3C(=O)N1c1ccccc1N2 (stereo unspecified)	2.22
COc1cc2nc(-c3cccc(Br)c3)oc(=O)c2cc1OC	26.6*
O=C1C2C3c4ccccc4C(c4ccccc43)C2C(=O)N1c1ccccc1 (stereo unspecified)	2.85
O=C(O)c1ccc2nc(CCc3ccccc3)[nH]c2c1	-0.38
CCOC(=O)Cc1cc(C)[nH]c1C(=O)OCC	0.19
SMILES	Dicer inh
CC(=O)Nc1ccc(NC(=O)CCCC(=O)O)cc1	-2.43
CCOC(=O)Cn1c(=O)c2c(nc3n2CCN3c2ccc(OC)cc2)n(C)c1=O	-1.46
Cc1onc(-c2c(Cl)cccc2Cl)c1CSC(=S)N(C)C	6.63*
Cc1nc2c(s1)c(C)nn2-c1ccccc1	0.81
CCCCCC(=O)Nc1nc2c(s1)CCc1cc(OC)ccc1-2	-4.1
CC1(C)OC(=O)C(=C2SCCCS2)C(=O)O1	0.88
CCOC(=O)Cc1cnc(NC(=O)CSc2nnc3c(n2)-c2cccc4cccc-3c24)s1	-1.53
C=CCN1C(=O)C(O)(CC(=O)c2ccc3c(c2)CCCC3)c2ccccc21 (stereo unspecified)	1.27
CCOC(=O)/C(C#N)=C/C=C(/c1ccc(Cl)cc1)N1CCOCC1	0.23
Cc1ccc(S(=O)(=O)Nc2ccc3oc4ncccc4c(=O)c3c2)cc1	17.9
CCCOc1ccc(C(Nc2ccccn2)c2ccc3cccnc3c2O)cc1 (stereo unspecified)	2.62
Cc1cc(/C=C2\N=COC2=O)ccc1C(F)(F)F	4.1*
CCCCCn1c(-c2cccs2)nc2ccccc21	-0.91
O=C(NNc1cc(Cl)ccc1Cl)c1sccc1Cl	5.17*
Cc1nc(S(=O)(=O)NCc2ccc3c(c2)CCO3)cn1C	-0.41
O=C(NCCc1ccccc1)c1cc2cccc([N+](=O)[O-])c2[nH]1	0.35
Cc1ccc2c(c1)sc(/C=C1\Sc3ccccc3N1CCO)[n+]2C	-0.69
O=C(/C=C(\O)c1ccccc1)C(=O)Nc1ccccn1	-0.28
O=C(c1ccncc1)N1CCN(Cc2ccco2)CC1	1.25
O=C(Oc1c(-c2ccccc2)c(=O)n2c3c(cccc13)CC2)c1cccs1	3.96*
CCOC(=O)c1c(NC(=O)C2Cc3ccc(C)cc3C(=O)O2)sc2c1CCC(C)C2 (stereo unspecified)	0.15
CC(C)N1CCN(c2ncnc3scc(-c4ccccc4)c23)CC1	-1.64
CC(C)NC(=S)Nc1cccc2ccccc12	6.14*
O=C1c2oc3ccccc3c(=O)c2C(c2cccc(O)c2)N1Cc1ccccc1Cl (stereo unspecified)	1.02
CC1CN(C(=S)Nc2ccc(S(=O)(=O)N3CCCCC3)cc2)CC(C)O1 (stereo unspecified)	5.34
SMILES	Dicer inh
COc1ccc(OC)c(CNc2nc3ccccc3n2CCN2CCCCC2)c1	3.82*
COc1cccc(CNCc2ccc3c(c2)OCO3)c1OC	-0.2
CCOc1ccc(N2C(=O)C3C(c4ccc(C)cc4)OC4(C(=O)c5ccccc5C4=O)C3C2=O)cc1 (stereo unspecified)	3.39*
CCCCOC(=O)n1c(=O)oc2cc(S(=O)(=O)Nc3ccc(C)cc3)ccc21	3.3*
Cc1c(S(=O)(=O)NCc2csc(-c3cccs3)n2)cnn1-c1ccccc1	0.13
Cc1c2cnn(C)c(=O)c2c(C)n1-c1ccccc1	0.57
Cc1ccc(C(=O)c2cc(Cl)cc(Cl)c2)c(C)c1	-3.2
Fc1cccc(CN2CCN(Cc3cccnc3)CC2)c1	1.81
Cc1ccc(C2C(C(=O)c3cccs3)=C(O)C(=O)N2CCCn2ccnc2)cc1 (stereo unspecified)	3.29*
CSc1nc(-c2ccco2)nn1C(C)=O	-4.48
